# Assay outcomes (PubChem)
# Only some compounds are listed: those with a hit (about 7.3% of all), similar ones and a draw of the others.
# FLuc counter = qHTS profiling assay for firefly luciferase inhibitor/activator using purifed enzyme and Km concentrations of substrates (counterscreen for miR-21 project). 6.9% of 360,000 active. AID 588342, 2011. Luciferin 4-monooxygenase (Photinus pyralis), P08659. purified FLuc, Km substrates, luminescence inhibition. Potency, µM (titrated, usually from 57.5 µM), inactives show top-dose activity change, negative = inhibition, actives largely listed as inhibitors;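 also: plate controls were vehicle for no effect and reference inhibitor for full effect; nearly all actives have a fitted effect of over 55% in size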
# Target sequence (P08659 whole entry, looked up): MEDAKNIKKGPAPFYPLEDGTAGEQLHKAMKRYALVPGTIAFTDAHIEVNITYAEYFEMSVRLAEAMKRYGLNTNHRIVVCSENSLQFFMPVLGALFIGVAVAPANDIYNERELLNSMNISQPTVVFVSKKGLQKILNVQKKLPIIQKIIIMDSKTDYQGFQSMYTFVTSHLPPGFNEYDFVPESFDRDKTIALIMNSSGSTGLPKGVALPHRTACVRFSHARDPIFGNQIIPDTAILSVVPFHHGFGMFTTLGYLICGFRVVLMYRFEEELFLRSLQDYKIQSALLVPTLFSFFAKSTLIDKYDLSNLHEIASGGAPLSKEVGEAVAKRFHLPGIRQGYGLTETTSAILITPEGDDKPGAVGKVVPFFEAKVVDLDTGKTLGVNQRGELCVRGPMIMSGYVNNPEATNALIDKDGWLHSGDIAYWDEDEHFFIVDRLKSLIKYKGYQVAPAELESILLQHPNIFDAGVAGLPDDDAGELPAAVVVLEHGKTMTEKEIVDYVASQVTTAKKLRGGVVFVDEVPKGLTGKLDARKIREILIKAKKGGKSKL
#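 Purified P. pyralis luciferase, 10 nM final, with Km-level 10 uM D-luciferin and 10 uM ATP in 50 mM Tris acetate pH 7.5, 10 mM Mg acetate, 0.01% Tween-20, 0.05% BSA; 6-point qHTS titration about 60 µM downward; luminescence read.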
# Rab9 prom act = qHTS Assay for Rab9 Promoter Activators; Huh7 Rab9 promoter-luciferase reporter, luminescence, 24 h; Potency, µM (highest dose often 9.22 µM), inactives show top-dose activation, negative = inhibition, usual class: activators; 2.8% of 320,000 active; also: % of control where 0% means no effect; nearly all actives have a fitted effect of over 60% in size
#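 Stable Rab9-luc Huh7, 1500 cells/well, 2 h settle; cmpd in DMSO, 24 h, 37 °C/5% CO2; luciferase reagent 10 min RT; luminescence.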
# KinaseGlo FLuc = Counterscreen for Luciferase (Kinase-Glo TM) Inhibition; Potency, µM (highest dose often 38.3 µM), for the others: at the highest dose activity change, negative = inhibition, usual class: inhibitors; Kinase-Glo luciferase, ATP luminescence, 8 min; AID 1379, 2008; 0.28% of 200,000 active; Luciferin 4-monooxygenase (Photuris pensylvanica), Q27757; also: % is scaled to controls: 0 for no effect and ±100 for the full control effect; nearly all actives have a fitted effect of over 60% in size
#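 Luminescence was the read-out, taken after 8-minute incubation at ambient temperature. Luciferase turned over luciferin with 10 uM ATP in imidazole pH 7.2 buffer containing KCl, MgCl2, Tween 20 and BSA.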
# NPC1 prom act = qHTS Assay for NPC1 Promoter Activators | Huh7 NPC1 promoter luciferase reporter, 24 h | 2.4% of 320,000 active | Potency, µM (top dose mostly 9.22 µM), for inactives: at the top dose activation, usual class: activators; also: % of control where 0% means no effect; nearly all actives have a fitted effect of over 60% in size
#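 Readout is luciferase luminescence, reflecting NPC1 promoter activation in stably transfected Huh7 cells after 24 h compound exposure at 37 °C in reduced-serum medium with 10% FBS.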
# ELG1 genotox = qHTS screen for small molecules that induce genotoxicity in human embryonic kidney (HEK293T) cells expressing luciferase-tagged ELG1. 1.3% of 330,000 active. HEK293T ELG1-luciferase reporter, luminescence, 16 h. Potency, µM (highest dose often 46 µM), inactives show at the top dose activity change, positive = activation, hits mostly activators. AID 504466, 2011; also: % of control where 0% means no effect; nearly all actives have a fitted effect of over 60% in size
#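 HEK293T cells expressing luciferase-tagged ELG1 were exposed to compound or DMSO vehicle for 16 hr at 37 °C and 5% CO2. Luciferase activity was then measured with ONE-Glo after 30 min at room temperature.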
# SMN2 splice enh = qHTS Assay for Enhancers of SMN2 Splice Variant Expression; HEK293 SMN2-luciferase splicing reporter, luminescence, 30-36 h; Potency, µM (highest dose often 46.1 µM), without a hit: at the highest dose activity change, positive = activation, hits mostly activators; 2.8% of 210,000 active; AID 1458, 2008; also: % of control where 0% means no effect; nearly all actives have a fitted effect of over 55% in size
#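 HEK293 cells carry an SMN2 minigene-luciferase reporter in which exon 7 inclusion puts luciferase in frame. Cells were seeded at 2000 cells/well, attached for 10-12 hours, then exposed to compounds for 30-36 hours at 37C before ONE-Glo luminescence.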
# * marks the source's active call; other numbers are inactive results; ? = inconclusive; · = no result shown; [ ] = another dose, or the depositor's remark. Calls follow the shape of the dose curve; as a rule, active = well fitted curve in the direction sought with a large enough effect; inconclusive = small, poorly fitted or top-dose-only effect, or another doubt; inactive = no such curve, though single readings can be large; an effect the other way counts as inactive or inconclusive. Potency is read from the fitted curve at half-maximal effect.
SMILES,FLuc counter,Rab9 prom act,KinaseGlo FLuc,NPC1 prom act,ELG1 genotox,SMN2 splice enh
CCc1ccc(C(=O)/C=C/NCc2ccc(F)cc2)cc1,?,?,2.0%,18.0%,14.6%,26.6%
Cc1ccc(NC(=O)C2CCCN(c3nnc(C)c4c(C)n(-c5ccccc5)nc34)C2)cc1Cl (configuration not stated),-19.3%,·,·,·,·,·
COc1cccc(/C=N/NC(=O)c2[nH]nc3c2CCc2ccccc2-3)c1,?,-18.5%,·,-22.7%,5.9%,·
O=C(COC(=O)c1cc(-c2cccs2)nc2ccccc12)c1ccc(F)cc1,?,·,·,·,·,-9.4%
O=C(N/N=C/c1ccc(Cl)cc1Cl)c1cccc(N2CCCC2=O)c1,6.75µM*,6.8%,·,12.6%,0.4%,·
CCOC(=O)c1c(C)oc2nc(C)nc(Nc3cc(C)cc(C)c3)c12,-1.9%,·,·,·,·,·
C/C(=C\c1ccccc1)C(=O)Nc1nccs1,9.53µM*,3.55µM*,-2.7%,2.51µM*,?,11.2µM*
c1ccc(C2=Nc3ccccc3SC2c2nc3ccccc3[nH]2)cc1 (configuration not stated),16.9µM*,·,-11.8%,·,·,?
O=c1c(-c2ccccc2)nc2cnc(N3CCNCC3)nc2n1C1CC1,·,·,-4.2%,·,·,-2.9%
COc1ccccc1C(=O)Nc1ccccc1SC(=O)c1ccccc1OC,5.36µM*,?,·,?,11.6µM*,·
Cc1ccc(C(=O)Nc2ccc(Br)c(C(F)(F)F)c2)cc1,13.5µM*,?,-2.2%,?,-0.8%,33.0%
N#C/C(=C\c1ccc(-c2nc3ccccc3s2)o1)C(N)=O,2.69µM*,?,·,3.16µM*,18.4%,·
COc1ccc(-c2nc3cc(NC(=O)Cc4ccc(Cl)cc4)ccc3o2)cc1OC,-5.5%,·,·,·,·,-8.6%
Nc1ncnc2c1nc(Sc1ccc(Cl)cc1)n2[C@H]1O[C@@H]2COP(=O)(O)O[C@H]2[C@@H]1O,·,·,-0.8%,·,·,5.0%
COc1ccc(N2CCN(C(=O)Nc3cccc(C(F)(F)F)c3)CC2)cc1,0.8%,-3.5%,-5.3%,1.6%,-2.5%,-26.3%
O=C(Oc1ccc(OC(=O)C2CCC2)cc1)C1CCC1,?,-5.1%,5.4%,-2.8%,-0.4%,-5.8%
CCOc1cccc2cc(C(N)=O)c(=N)oc12,-0.8%,-7.9%,·,0.6%,-3.1%,·
CC(C)C1C(=O)Nc2ccc(S(=O)(=O)NCCc3ccc(Cl)cc3)cc21 (configuration not stated),-2.9%,·,·,·,·,·
CCOC(=O)c1cnc(SCC(C)C)nc1N,6.75µM*,2.51µM*,0.8%,3.16µM*,?,14.1µM*
COc1cc(C=O)ccc1OCc1ccccc1Br,9.53µM*,?,-12.6%,?,?,?
CCOc1ccccc1-c1nc(-c2ccncc2)no1,-19.4%,·,-3.4%,·,·,-5.1%
Cc1nn(-c2ccccn2)c2c1-c1nc(N)ncc1CC2,10.7µM*,3.16µM*,-2.2%,3.55µM*,7.9%,?
COc1ccc(C(=O)Nc2nc(-c3cccs3)cs2)cc1,6.75µM*,·,-2.7%,·,·,-34.4%
CCn1c2ccccc2c2nc3cc(C(=O)O)ccc3nc21,19µM*,29.8%,-1.5%,12.6%,?,-57.4%
COc1cc(Cl)c(C)cc1NC(=O)c1cc2ccc3cccnc3c2[nH]1,-7.2%,·,·,·,·,·
N#C/C(=C(/O)c1ccco1)c1nc2ccccc2[nH]1,19µM*,?,1.5%,15.9%,2.4%,-34.3%
Cc1cc(C)c(C#N)c(SCc2ccccc2[N+](=O)[O-])n1,-12.7%,-0.3%,1.1%,-1.1%,1.4%,-21.7%
Cc1ccc(N=Nc2c(N)n[nH]c2N)cc1,15.1µM*,18.3%,·,?,?,·
O=C(O)c1cccc(CSc2nnc(Cc3ccccc3)o2)c1,19µM*,?,1.7%,27.9%,?,15.8µM*
Cn1c(SCc2ccccc2Cl)nnc1-c1cnccn1,?,?,-1.7%,?,11.2µM*,?
